# Laboratory results published in the supplement of paper PMC10849652.
# Targets with a hit are over-represented here; the source holds about 7,900 in all. About 0.6% of all pairs of compound and target were hits. Unmarked numbers belong to inactive results.
# Legend:
# Experiment in all cases: log2 fold change, soluble protein after heating vs DMSO (PISA); higher = thermal stabilisation; K562 cells, 10 uM, 30 min; active = over 0.2 and 3.5 SD of the protein, either way, in both replicates (recomputed)
# [1] = compound: CC[C@@H]1C(=O)N(C)c2cnc(Nc3ccc(C(=O)NC4CCN(C)CC4)cc3OC)nc2N1C1CCCC1
# Outline: (§1)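 K562 cells at 2×10^6 cells/mL were exposed to 10 μM compound for 30 min, then aliquots were heated for 3 min across 48°C-58°C, pooled, and extracted in PBS containing 0.5% NP-40 at 4°C. The supernatant after 21,000xg for 90 min was taken as soluble protein and measured by TMTpro 16plex LC-MS/MS with channel sums equalised. Thermal stability is reported relative to control samples, with values from duplicates. Fold changes are given on a log2 scale.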
# volasertib = compound: CC[C@@H]1C(=O)N(C)c2cnc(Nc3ccc(C(=O)N[C@H]4CC[C@H](N5CCN(CC6CC6)CC5)CC4)cc3OC)nc2N1C(C)C [volasertib]
# Outline: as §1
# [2] = compound: CC[C@H](C)N1C=C(C2=C(C=C(C=C21)C3=CN=C(C=C3)N4CCNCC4)C(=O)NCC5=C(C=C(NC5=O)C)C)C
# Outline: as §1
# epoxomicin = compound: CC[C@H](C)[C@@H](C(=O)N[C@@H]([C@@H](C)O)C(=O)N[C@@H](CC(C)C)C(=O)[C@]1(CO1)C)NC(=O)[C@H]([C@@H](C)CC)N(C)C(=O)C [epoxomicin]
# Outline: as §1
# [3] = compound: CCn1c(C(=O)N(C2CC2)C2CC2)cc2c3c(ncn3C)c(Nc3cc(C)n(C)n3)nc21
# Outline: as §1
# [4] = compound: CCn1cc(-c2ccnc3[nH]c(-c4cccc(CN(C)C)c4)cc23)c(-c2ccc(NC(=O)N(C)C)cc2)n1
# Outline: as §1
# [5] = compound: CN(C)CC(=O)Nc1ccc2[nH]c(=O)c3ccccc3c2c1
# Outline: as §1
# rosiglitazone = compound: CN(CCOC1=CC=C(C=C1)C[C@H]2C(=O)NC(=O)S2)C3=CC=CC=N3 (racemic) [rosiglitazone]
# Outline: as §1
# [6] = compound: CN1C2=C(C3=C1C(=O)N(N=C3)CC4=CC(=CC=C4)N)SC(=C2)S(=O)C
# Outline: as §1
# [7] = compound: CN1CCC(CNc2ccc3ncc(-c4cccc(OC(F)(F)F)c4)n3n2)CC1
# Outline: as §1
# UniProt P15735, sequence (P15735 whole entry, looked up): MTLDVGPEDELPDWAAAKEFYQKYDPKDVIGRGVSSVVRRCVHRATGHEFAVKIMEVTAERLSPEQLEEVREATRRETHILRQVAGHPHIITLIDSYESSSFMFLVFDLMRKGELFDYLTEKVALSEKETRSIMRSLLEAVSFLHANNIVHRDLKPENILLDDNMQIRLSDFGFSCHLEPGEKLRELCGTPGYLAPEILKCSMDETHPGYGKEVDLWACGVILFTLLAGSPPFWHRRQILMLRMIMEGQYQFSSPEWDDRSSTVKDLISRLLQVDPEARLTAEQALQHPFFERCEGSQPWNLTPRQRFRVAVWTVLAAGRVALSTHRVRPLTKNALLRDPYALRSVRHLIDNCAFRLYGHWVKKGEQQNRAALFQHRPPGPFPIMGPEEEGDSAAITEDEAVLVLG
# UniProt Q9UPN7, sequence (Q9UPN7 whole entry, looked up): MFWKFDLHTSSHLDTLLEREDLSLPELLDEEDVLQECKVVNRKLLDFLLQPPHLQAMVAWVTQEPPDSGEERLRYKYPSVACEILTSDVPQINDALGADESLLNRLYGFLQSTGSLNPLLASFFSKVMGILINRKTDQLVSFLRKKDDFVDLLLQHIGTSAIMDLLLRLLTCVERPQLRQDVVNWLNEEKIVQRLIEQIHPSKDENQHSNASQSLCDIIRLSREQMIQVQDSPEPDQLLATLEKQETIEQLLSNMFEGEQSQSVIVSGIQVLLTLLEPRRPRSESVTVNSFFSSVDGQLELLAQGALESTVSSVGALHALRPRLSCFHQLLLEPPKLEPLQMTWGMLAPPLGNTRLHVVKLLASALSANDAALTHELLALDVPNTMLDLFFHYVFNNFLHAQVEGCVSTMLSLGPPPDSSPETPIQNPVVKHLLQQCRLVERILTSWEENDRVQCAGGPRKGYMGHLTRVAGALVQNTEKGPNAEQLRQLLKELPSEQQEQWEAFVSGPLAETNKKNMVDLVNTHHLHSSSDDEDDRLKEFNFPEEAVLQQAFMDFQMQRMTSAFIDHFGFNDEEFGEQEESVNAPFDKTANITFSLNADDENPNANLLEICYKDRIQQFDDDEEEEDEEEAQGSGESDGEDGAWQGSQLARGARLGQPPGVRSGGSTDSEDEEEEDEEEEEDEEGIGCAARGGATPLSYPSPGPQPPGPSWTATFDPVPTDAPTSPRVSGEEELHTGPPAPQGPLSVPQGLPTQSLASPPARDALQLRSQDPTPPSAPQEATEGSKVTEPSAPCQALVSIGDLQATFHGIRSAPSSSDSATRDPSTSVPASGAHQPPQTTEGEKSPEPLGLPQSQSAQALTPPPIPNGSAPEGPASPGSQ
# UniProt O96013, sequence (O96013 whole entry, looked up): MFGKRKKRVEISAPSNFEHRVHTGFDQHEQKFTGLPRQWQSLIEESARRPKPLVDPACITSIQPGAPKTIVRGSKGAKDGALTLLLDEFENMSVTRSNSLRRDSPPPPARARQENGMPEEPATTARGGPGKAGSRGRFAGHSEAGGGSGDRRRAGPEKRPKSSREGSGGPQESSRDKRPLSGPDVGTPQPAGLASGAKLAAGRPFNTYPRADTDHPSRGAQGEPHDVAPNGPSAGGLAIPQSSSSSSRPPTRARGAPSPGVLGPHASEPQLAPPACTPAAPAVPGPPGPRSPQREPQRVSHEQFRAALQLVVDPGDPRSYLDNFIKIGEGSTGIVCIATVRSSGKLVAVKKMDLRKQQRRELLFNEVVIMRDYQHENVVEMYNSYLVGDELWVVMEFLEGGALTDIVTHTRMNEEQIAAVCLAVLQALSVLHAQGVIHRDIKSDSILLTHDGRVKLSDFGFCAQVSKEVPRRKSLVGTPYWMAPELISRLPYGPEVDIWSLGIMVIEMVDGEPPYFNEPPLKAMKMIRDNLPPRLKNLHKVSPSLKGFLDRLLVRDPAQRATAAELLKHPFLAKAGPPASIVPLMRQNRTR
# UniProt P51665, sequence (P51665 whole entry, looked up): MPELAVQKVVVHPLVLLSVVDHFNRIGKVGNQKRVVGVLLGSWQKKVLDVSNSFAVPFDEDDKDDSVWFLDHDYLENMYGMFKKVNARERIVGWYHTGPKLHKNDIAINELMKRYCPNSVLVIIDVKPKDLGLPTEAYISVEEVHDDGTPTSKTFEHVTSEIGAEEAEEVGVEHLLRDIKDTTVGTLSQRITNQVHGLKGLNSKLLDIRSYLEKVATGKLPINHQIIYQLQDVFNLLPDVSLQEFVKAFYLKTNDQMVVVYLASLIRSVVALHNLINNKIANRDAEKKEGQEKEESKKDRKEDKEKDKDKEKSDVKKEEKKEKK
# UniProt P53609, sequence (P53609 whole entry, looked up): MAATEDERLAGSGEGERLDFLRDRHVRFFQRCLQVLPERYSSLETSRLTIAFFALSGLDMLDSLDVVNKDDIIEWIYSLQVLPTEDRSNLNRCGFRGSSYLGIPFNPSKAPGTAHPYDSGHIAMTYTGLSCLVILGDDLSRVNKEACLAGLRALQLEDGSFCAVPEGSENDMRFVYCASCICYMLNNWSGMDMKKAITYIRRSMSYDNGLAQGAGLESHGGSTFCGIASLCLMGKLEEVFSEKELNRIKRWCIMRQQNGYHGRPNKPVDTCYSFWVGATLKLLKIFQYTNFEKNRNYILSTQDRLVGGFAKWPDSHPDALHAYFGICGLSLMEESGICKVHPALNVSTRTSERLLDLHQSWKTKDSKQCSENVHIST
# UniProt Q15185, sequence (Q15185 whole entry, looked up): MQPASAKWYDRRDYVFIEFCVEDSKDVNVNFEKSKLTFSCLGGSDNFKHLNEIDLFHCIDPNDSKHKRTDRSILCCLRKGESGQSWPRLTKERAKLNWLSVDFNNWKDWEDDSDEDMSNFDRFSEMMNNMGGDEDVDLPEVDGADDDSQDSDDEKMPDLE
# UniProt O00231, sequence (O00231 whole entry, looked up): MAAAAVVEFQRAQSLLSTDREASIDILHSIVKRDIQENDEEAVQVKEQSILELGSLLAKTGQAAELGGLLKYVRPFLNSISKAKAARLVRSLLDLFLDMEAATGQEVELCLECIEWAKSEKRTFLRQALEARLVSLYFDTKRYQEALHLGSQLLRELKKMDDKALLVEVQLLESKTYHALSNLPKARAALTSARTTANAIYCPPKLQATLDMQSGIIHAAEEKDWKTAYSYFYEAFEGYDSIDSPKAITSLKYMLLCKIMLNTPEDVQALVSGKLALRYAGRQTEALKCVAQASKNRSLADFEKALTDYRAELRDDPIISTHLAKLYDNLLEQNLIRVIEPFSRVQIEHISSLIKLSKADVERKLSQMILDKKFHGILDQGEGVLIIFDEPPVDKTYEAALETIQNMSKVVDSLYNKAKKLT
Target,log2 fold change [1],log2 fold change (volasertib),log2 fold change [2],log2 fold change (epoxomicin),log2 fold change [3],log2 fold change [4],log2 fold change [5],log2 fold change (rosiglitazone),log2 fold change [6],log2 fold change [7]
PAK4 (UniProt O96013),-0.026,-0.088,-0.026,-0.017,0.009,-0.059,-0.012,0.062,0.049,-0.083
PPP6R1 (UniProt Q9UPN7),-0.098,-0.297 (active),0,-0.033,0.029,0.026,0.053,0.026,-0.007,-0.048
PSMD7 (UniProt P51665),0.027,0.205,0,-0.236,0.01,0.027,-0.019,-0.047,0.083,0.06
PHKG2 (UniProt P15735),-0.155,-0.195,0.054,-0.004,0.01,0.043,-0.002,0.018,-0.027,-0.156
PGGT1B (UniProt P53609),0.056,0.098,0.004,-0.011,0.031,-0.026,-0.009,0.032,-0.101,-0.008
PRKCG (UniProt P05129),-0.253,-0.062,0.058,0.086,-0.078,-0.117,0.058,0.044,0.093,-0.176
PSMD11 (UniProt O00231),0.011,0.187,0.036,-0.262,-0.016,0,0,-0.016,0.018,0.053
PTGES3 (UniProt Q15185),-0.21,-0.504 (active),0.096,0.041,0,-0.11,0.049,0.048,-0.045,-0.134
